Test results taken from PubChem BioAssay (EPA / NIEHS).
Calls of active or inactive are those of the source. Rule for the calls: active = hit-call score of the fitted dose curve at least 0.9, where 1 is the maximum; inactive = score below 0.9.

Assay: CCTE_Harrill_HTTr_Apoptosis_MCF7: CCTE's 6-hour Apoptosis Assessment for the High-Throughput Transcriptomics (HTTr) Platform, in MCF-7 cells cultured in DMEM + 10% fetal bovine serum, Harrill Lab (AID 2284011)
Text: This is a cell-based assay that evaluates apoptosis using high content imaging to evaluate activation of caspase-3/7 using the CellEvent Caspase 3/7 Green detection reagent in 384-well format.One of seven assay components measured from the CCTE_Harrill_HTTr_Apoptosis assay. This was part of a full screening experiment. This is a cell-based assay that evaluates apoptosis in MCF-7 cells cultured in DMEM + 10% fetal bovine serum. High content imaging is used to evaluate activation of caspase-3/7 using the CellEvent Caspase 3/7 Green detection reagent. Measurements are taken at 6 hours after chemical dosing in 384-well format.The assay component endpoint CCTE_Harrill_HTTr_Apoptosis_MCF7 was analyzed with bidirectional fitting relation to DMSO as the negative control and baseline of activity. Using a type of viability reporter, gain-of-signal activity can be used to evaluate activation of caspase-3/7 using the CellEvent Caspase 3/7 Green detection reagent to understand changes in apoptosis. To generalize the intended target to other relatable targets, this assay endpoint is annotated to cell cycle, where the subfamily is apoptosis.
Chemicals were tested in MCF7 cells in an eight point dilution series with a six hour exposure duration.

Which outcome does the source give for `CCCCCCCOC(=O)c1ccccc1C(=O)OCCCCCCC` here?
Its outcome is “inactive”.

Which outcome does the source give for `CNC(=S)NC` here?
The outcome was “inactive”.

For `C#C[C@]1(O)CC[C@H]2[C@@H]3CCc4cc(OC)ccc4[C@H]3CC[C@@]21C`, which outcome is on record?
Its outcome is “inactive”.

Which outcome does the source give for `CC(Cc1ccc(O)c(O)c1)C(C)Cc1ccc(O)c(O)c1` (configuration not stated) here?
The outcome was “inactive”.

For `CC/C=C\CCOC(C)=O`, which outcome is on record?
The outcome was “inactive”.

With `CCCCCC=O` as the compound, how does the outcome read?
Its outcome is “inactive”.

With `CC(CCl)OP(=O)(OC(C)CCl)OC(C)CCl` (configuration not stated) as the compound, how does the outcome read?
Its outcome is “inactive”.

For `CCN(Cc1cccc(S(=O)(=O)O)c1)c1ccc(C(=C2C=CC(=[N+](CC)Cc3cccc(S(=O)(=O)O)c3)C=C2)c2ccc(O)cc2S(=O)(=O)[O-])cc1`, which outcome is on record?
Its outcome is “inactive”.

For `C1COCCN1`, which outcome is on record?
The outcome was “inactive”.

Which outcome does the source give for `OC[C@@H](O)[C@@H](O)[C@H](O)[C@@H](O)CO` here?
The outcome was “inactive”.

With `Nc1ccc(S(=O)(=O)Nc2nccs2)cc1` as the compound, how does the outcome read?
Its outcome is “inactive”.

With `O=S(=O)(O)c1ccc2ccccc2c1` as the compound, how does the outcome read?
The outcome was “inactive”.
